These results are taken from PubChem BioAssay (NCATS).

Inconclusive results are not listed. The source made the active and inactive calls. Calls follow the shape of the dose curve; as a rule, active = well fitted activation curve with a large enough effect; inconclusive = small, poorly fitted or top-dose-only effect; inactive = flat fitted curve, though single readings scatter.
Potency is read from the fitted curve at half-maximal effect.

This assay can be described thus: Cell Proliferation Assay against the TMD8 Cell Line (Caspase readout at 16 hrs) (AID 651712). To be noted: TMD8 lymphoma cells, caspase activation luminescence; series mostly up to 46.1 µM; caspase activation: at the top concentration. The text has this: One class of targeted therapeutics showing early clinical success in killing of ABC DLBCL lines are small molecule inhibitors of the Bruton tyrosine kinase (BTK) 11. Thus, we chose to investigate what additional compounds, if any, would synergize with the BTK inhibitor Ibrutinib (PCI-32765).
Prior to any combination assays, using an NCATS developed oncology compound library called the Mechanism of Interrogation Plate (MIPE), two well studied ABC DLBCL lines (TMD8 and HBL1) were screened using a cell viability assay (CellTiterGlo) and a 12-point titration series for each single agent. These initial experiments offered insight into the concentration range that offered the best coverage of activity and non-activity to assure relevant data is generated. In addition to the viability signature associated with this library, we examined the apoptotic response of each agent versus the TMD8 line as judged by caspase 3/7 activation. Activity was assayed at both 8 and 16 hour time-points to gain an appreciation of which agents induced an apoptotic response in a reasonable timeframe from a therapeutic exposure perspective. MIPE was also assayed for single agent viability in a human mesenchymal stem cell (hMSC) line as a surrogate of each library members potential therapeutic index.
The combination plates were then generated by choosing 20 of the best compounds from this single agent screen and plated in the presence of the BTK inhibitor. The first analysis was carried out using 6x6 dose response blocks for each of the 20 compounds. […] In addition to the cell viability assay, the parallel caspase 3/7 activation and viability in hMSC assays were carried out in the 10x10 format.
A total of 500 log growing TMD8 cells are seeded per well in 5 uL of a RPMI with glutamine (or Glutamax), without phenol red plus 5% FBS and 1X Pen/Strep into 1536 -solid white high base tissue culture treated Greiner One Bio Plates (789173-F) using a multidrop combi dispenser and a small sterile cassette. Compounds and controls totaling 23nL per well (negative control DMSO and positive control 9.2 uM Bortezomib-final) are immediately added to the plates using a 1536 head pin tool from Kalypsys. The plates are then covered with stainless steel gasket lids from Kalypsys and incubated for either 16 hours at 37C under 95% relative humidity with 5% CO2. After the desired incubation time, the plates are removed and allowed to reach room temperature before 3 uL of the Caspase Glo reagent (Promega) is added using an Aurora Flying Reagent Dispenser Bioraptor. The plates are then spun at 1000 rpms to remove bubbles and incubated for 15 minutes at room temperature before read on a ViewLux using a luminescent filter with a 10 second exposure. The relative luciferase units are used to calculated percent activity using DMSO as 0% and Bortezomib as 100%.
As for `COc1cc2ncnc(-n3nc(-c4ccccn4)nc3N)c2cc1OC`, the Potency is 16.6 µM (active).

For the compound `CN(C)C1CCN(C(=O)c2ccc(NC(=O)Nc3nc(N4CCOCC4)nc(N4CCOCC4)n3)cc2)CC1`, the Potency is 6.62 µM (active).

`Cc1ccc(F)c(NC(=O)Nc2ccc(-c3cccc4[nH]nc(N)c34)cc2)c1`: the “caspase activation” value is 29% (inactive).

For `CC(C)(C)C(=O)Oc1ccc2c(c1)nc(NC(=O)c1cccc([N+](=O)[O-])c1)n2CCCO`, the “caspase activation” value is 12.9% (inactive).

Turning to `CC(C)[C@H](CO)Nc1nc(Nc2ccc(C(=O)O)c(Cl)c2)c2ncn(C(C)C)c2n1`, the “caspase activation” value was 5.07% (inactive).

With `CC(=O)N(C)C1(c2ccccc2)CCN(CCC[C@]2(c3ccc(Cl)c(Cl)c3)CCCN(C(=O)c3ccccc3)C2)CC1`, the Potency was 11.8 µM (active).

On to `CO[C@H]1C[C@@H]2CC[C@@H](C)[C@@](O)(O2)C(=O)C(=O)N2CCCC[C@@H]2C(=O)O[C@H]([C@H](C)C[C@@H]2CC[C@H](OCCO)[C@H](OC)C2)CC(=O)[C@H](C)C=C(C)[C@@H](O)[C@@H](OC)C(=O)[C@H](C)C[C@H](C)C=CC=CC=C1C`, for which the “caspase activation” value was -1.14% (inactive).

For the compound `O=C1C(Cl)=C(NCCN2CCOCC2)C(=O)c2ncccc21`, the “caspase activation” value is -10.7% (inactive).

On to `COc1cccc2c1CCCC2CCCN1CCN(C2CCCCC2)CC1` (stereo not given), for which the Potency was 23.5 µM (active).

For `O=C(O)c1ccc(-c2cc3cccnc3c(-c3ccc4nonc4c3)n2)cc1`, the “caspase activation” value is 3.12% (inactive).

Take `CC(C)C(=O)Nc1ncc(-c2cc(C(F)F)nn2-c2c(Cl)cccc2Cl)s1`: the Potency is 16.6 µM (active).

Regarding `O=C(CCCCCCC(=O)Nc1ccccc1)NO`, the Potency was 0.429 µM (active).

Turning to `O=C(O)CCC1CCC(c2cc(F)ccc2F)(S(=O)(=O)c2ccc(Cl)cc2)CC1` (stereo not given), the “caspase activation” value was 2.31% (inactive).

`COc1cc(Nc2ncc(F)c(Nc3ccc4c(n3)NC(=O)C(C)(C)O4)n2)cc(OC)c1OC`: the “caspase activation” value was 4.96% (inactive).

`CS(=O)c1ccc(-c2nc(-c3ccc(F)cc3)c(-c3ccncc3)[nH]2)cc1` (stereo not given): the “caspase activation” value was 21.4% (inactive).

For `N#Cc1ccc(NC(=O)Nc2ccccc2Br)c2n[nH]nc12`, the “caspase activation” value is 23.5% (inactive).

With `NC(CO)(CO)CCc1ccc(Sc2cccc(OCc3ccccc3)c2)cc1Cl`, the “caspase activation” value was 9.14% (inactive).

Regarding `CCOc1ccc(Nc2nc(-c3c(C)nc4ccccn34)cs2)cc1`, the Potency was 0.105 µM (active).

`Clc1ccc(-c2nc3sccn3c2C=NOCc2ccc(Cl)c(Cl)c2)cc1`: the “caspase activation” value is 4.53% (inactive).

For the compound `COc1ncc(-c2ccc3nccc(-c4ccnnc4)c3c2)cc1NS(=O)(=O)c1ccc(F)cc1F`, the “caspase activation” value is 90.5% (inactive).

As for `CC(C)(C)c1cc(C(=O)O)c(NC(=O)Nc2ccc3[nH]ncc3c2)s1`, the “caspase activation” value is 4.05% (inactive).

Take `O=C(Nc1ccccc1-c1cn2c(CN3CCNCC3)csc2n1)c1cnc2ccccc2n1`: the “caspase activation” value was 24.5% (inactive).

Consider `CC(C)(C)COc1ccc(-n2cc(C(=O)O)cn2)cc1C#N`, for which the “caspase activation” value is -7.49% (inactive).

For the compound `OC[C@H]1O[C@@H](n2cnc3c2NC=NC[C@@H]3O)C[C@H]1O`, the “caspase activation” value is 4.92% (inactive).

Regarding `CC(C)(C(=O)NCC(F)(F)C(F)(F)F)C(=O)N[C@@H]1C(=O)Nc2ccccc2-c2ccccc21`, the “caspase activation” value was 3.76% (inactive).
